# The list is not random: actives were taken first. Their share in the collection is about 10%.
# MCF10A rerep: induces DNA re-replication in MCF 10a normal breast cells; Potency, µM (highest dose often 46.1 µM), for inactives: at the top dose activity, positive = re-replication, usual class: activators; 350,000 tested, 2.9% active; MCF 10A DNA re-replication, Hoechst nuclear intensity, 48 h; further: % of control where 0% means no effect; nearly all actives have a fitted effect of over 50% in size
# RORgamma inh: ROR gamma (mouse) transcription inhibition. P51450. Drosophila S2 Gal4-RORgamma UAS-luciferase reporter, 20 h. Potency, µM (highest dose often 53.6 µM), for the others: at the top dose activity change, negative = inhibition, most hits filed as inhibitors. 310,000 tested, 5.4% active. AID 2551; further: on the % scale 0 is the no-effect control and ±100 the full control effect; nearly all actives have a fitted effect of over 60% in size
# Target sequence (P51450 whole entry, looked up, the tested form may be a part): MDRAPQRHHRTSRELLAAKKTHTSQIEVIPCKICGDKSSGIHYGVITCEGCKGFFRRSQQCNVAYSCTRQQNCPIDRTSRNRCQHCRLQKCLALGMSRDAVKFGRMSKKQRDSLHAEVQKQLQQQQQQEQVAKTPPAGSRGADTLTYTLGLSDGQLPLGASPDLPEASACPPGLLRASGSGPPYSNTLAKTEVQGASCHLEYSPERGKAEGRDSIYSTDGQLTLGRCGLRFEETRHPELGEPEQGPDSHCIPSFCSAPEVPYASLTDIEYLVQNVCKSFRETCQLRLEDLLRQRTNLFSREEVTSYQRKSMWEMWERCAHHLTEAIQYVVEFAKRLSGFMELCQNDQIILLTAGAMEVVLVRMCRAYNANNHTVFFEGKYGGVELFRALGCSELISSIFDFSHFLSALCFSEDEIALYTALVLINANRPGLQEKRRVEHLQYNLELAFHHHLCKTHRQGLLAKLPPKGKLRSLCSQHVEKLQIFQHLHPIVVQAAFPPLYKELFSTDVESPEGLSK
#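 Drosophila Schneider cells stably carrying a metallothionein-driven Gal4 DBD–ROR gamma fusion and a UAS-Photinus luciferase reporter were exposed to compound for 1 hr, then induced with copper sulfate (700 uM final) for 20 hr at ambient temperature before luminescence reading.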
# KB-V1 MDR tox: KB-V1 MDR subline cytotoxicity; Potency, µM (titrated, usually from 46.1 µM), actives largely listed as cytotoxic; 400,000 tested, 3.4% active; AID 1347076; KB-V1 MDR cells viability, CellTiter-Glo, 72 h; further: on the % scale 0 is the no-effect control and ±100 the full control effect; nearly all actives have a fitted effect of over 60% in size
#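 Compound-treated KB-V1 multidrug-resistant cells, 72 h, 37 degrees C; viability by CellTiter-Glo. Fitted qHTS curves give the values.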
# KB-3-1 cytotox: kills parental KB-3-1 adenocarcinoma cells; KB-3-1 viability, CellTiter-Glo ATP luminescence, 72 h; Potency, µM (series often up to 46.1 µM), most hits filed as cytotoxic; 400,000 tested, 1.4% active; further: on the % scale 0 is the no-effect control and ±100 the full control effect; nearly all actives have a fitted effect of over 60% in size
#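 Parental KB-3-1 adenocarcinoma cells in phenol-red-free DMEM with 10% FBS were pin-treated with compounds at several concentrations, incubated 72 h at 37 °C, and viability read by CellTiter-Glo luminescence; concentration-effect curves were fitted after normalization.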
# VP16 counter: inhibits Gal4-VP16 luciferase reporter, ROR gamma counter-screen; Drosophila S2 Gal4-VP16 UAS-luciferase, luminescence, 20 h; Potency, µM (series often up to 53.6 µM), without a hit: at the top dose activity, negative = inhibition, hits mostly inhibitors; 310,000 tested, 3.5% active; AID 2546;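 further: Gal4-VP16 expression switched on by copper sulfate through the metallothionein promoter; on the % scale 0 is the no-effect control and ±100 the full control effect; nearly all actives have a fitted effect of over 50% in size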
# SW480 rerep: DNA re-replication induction in SW480 cells; SW480 DNA re-replication, Hoechst DNA content imaging, 48 h; AID 624297; Potency, µM (doses to about 46.1 µM), for the others: at the highest dose re-replication activation, most hits filed as activators; 340,000 tested, 1.8% active; further: % of control where 0% means no effect; nearly all actives have a fitted effect of over 55% in size
#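 Quantitative HTS format with DMSO vehicle controls; 48 hr drug incubation at 37 C, then 40 min Hoechst staining and scanning imager measurement at 405 nm excitation.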
# * marks the source's active call; other numbers are inactive results; i = inactive; ? = inconclusive; nt = not tested or not shown; [ ] = remark or other dose. The call rests on the fitted dose curve; in most records, active means well fitted curve in the direction sought with a large enough effect; inconclusive means small, poorly fitted or top-dose-only effect, or another doubt; inactive means no such curve, though single readings can be large; an effect the other way counts as inactive or inconclusive. Potency means the concentration at half of the fitted maximal effect.
SMILES,MCF10A rerep,RORgamma inh,KB-V1 MDR tox,KB-3-1 cytotox,VP16 counter,SW480 rerep
C=C[C@H]1CCC=C2C(=O)CCC[C@@H]21,nt,-40%,nt,nt,-6%,nt
O=C(Nc1nc(-c2ccc(F)c(F)c2)cs1)c1cnccn1,6%,-20%,i,i,11%,1%
Cc1cc(C(=O)N/N=C/c2c3ccccc3cc3ccccc23)n[nH]1,21µM*,-12%,18µM*,?,-5%,?
COC(=O)[C@H](C)NS(=O)(=O)C1CC1,nt,nt,i,i,nt,nt
COc1ccc(OC)c(CNC(=O)CCc2c(C)nc3c(c2C)c(=O)n(C)c(=O)n3C)c1,nt,nt,i,i,nt,nt
COc1ccc2oc(=O)c(-c3cn4ccc(C)cc4n3)cc2c1,15µM*,-5%,i,i,-16%,?
Cc1ccccc1OCCNC(=O)CNC(=O)c1ccccc1O,12%,?,16µM*,i,-7%,-7%
C#CCn1c2ccccc2c2nc3ccccc3nc21,-9%,2%,18µM*,i,0%,-2%
O=C(OCc1cn([C@@H]2CN(C(=O)C3CCCCC3)[C@@H](c3ccc(Cl)cc3)C[C@H]2O)nn1)c1ccccc1,nt,nt,i,i,nt,nt
C=CCn1c(Sc2ncc([N+](=O)[O-])s2)n[nH]c1=O,29%,4.5µM*,i,?,4µM*,-5%
O=c1c2c3n(c(=S)nc2[nH]n1-c1ccccc1)CCCCC3,0%,13µM*,i,i,?,2%
Cc1ccc(S(=O)(=O)N2CCOCC2)cc1C(=O)NCCN1C(=O)S/C(=C\c2ccccc2Cl)C1=O,8%,?,?,?,-10%,0%
CCCN1CCc2c(sc(NC(=O)c3ccc(S(=O)(=O)N4CCN(C(=O)OCC)CC4)cc3)c2C(N)=O)C1,?,?,i,i,?,21µM*
CCOC(=O)CSc1nnc2c3ccccc3n(CC)c2n1,?,36%,i,i,0%,-10%
Cc1cccc(C(=O)NC(=S)NNC(=O)c2ccccc2Cl)c1,?,4.5µM*,?,?,?,11%
Cn1c(=O)c2c(-c3ccccc3)n3c4ccccc4nc(-c4ccccc4)c3c2n(C)c1=O,nt,nt,i,i,nt,nt
Cc1c(CCC(=O)N[C@@H](CC(C)C)C(=O)O)c(=O)oc2cc3oc4c(c3cc12)CCCC4,-1%,0.63µM*,i,i,?,?
COc1cccc(C(NC(C)=O)c2nc(-c3ccccc3)cs2)c1 (stereo not drawn),nt,nt,i,i,nt,nt
N#Cc1ccc(-c2nc3ccc(Br)cn3c2Cc2ccccc2)cc1,nt,nt,i,21µM*,nt,nt
CCn1c(-c2ccccc2)c(C(=O)CCl)c2ccccc21,23µM*,11µM*,?,i,?,?
CCc1nn2c(=O)cc(COc3ccc(/C=C(\C#N)C(=O)Nc4ccc(C)cc4)cc3)nc2s1,nt,nt,i,i,nt,nt
COc1ccc(C(=O)NC(=S)NNC(=O)c2ccccc2C)cc1,1%,nt,?,?,nt,4%
Cc1ccc(OCC(=O)Nc2cccc(-c3nnc(-c4ccccc4)o3)c2)cc1,3%,?,2.3µM*,i,?,5%
Cc1c(C(=O)OC2CCCCC2)[nH]c2c1C(=O)CC(c1ccccc1)C2 (stereo not drawn),nt,nt,?,i,nt,nt
O=c1c(Cc2c(F)cccc2Cl)c(O)ccn1CCc1ccccn1,4%,-4%,i,i,-17%,-14%
COc1cc(/C=N/n2c(COc3ccccc3)n[nH]c2=S)cc(Br)c1O,-2%,-38%,i,i,-21%,-2%
NC(=O)c1ccccc1N/C=C/C(=O)c1ccc(Cl)cc1,?,1.4µM*,?,i,1.6µM*,7%[9.22 µM]
Cc1c(CCC(=O)NCCc2ccccc2F)c(=O)oc2cc(O)ccc12,nt,nt,i,i,nt,nt
Cc1ccc(NC(=O)C2CCCN(c3ncnc4c3nc3n4CCCCC3)C2)c(Br)c1 (stereo not drawn),nt,nt,i,i,nt,nt
